An excerpt weighted towards active compounds, which were near 1.8% of everything screened.
GLP-1R inv ag = acts as inverse agonist at human GLP-1 receptor; P43220; HEK293 GLP-1R CRE-luciferase, luminescence, 24 h; GLP-1R form is constitutively active; Potency, µM (top dose mostly 38.3 µM), actives largely listed as inhibitors; 1.6% of 410,000 active; note: nearly all actives have a fitted effect of over 55% in size
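Using stably transfected HEK293 (constitutively active GLP-1R, cAMP-luciferase reporter), compounds were incubated 24 hr and luciferase measured by luminescence.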
GLP-1R agonist = agonists of human GLP-1 receptor. P43220. HEK293 GLP-1R CRE-luciferase, luminescence, 4-6 h; cells express a hypersensitive GLP-1R form. Potency, µM (highest dose often 45.6 µM), hits mostly activators. 0.007% of 380,000 active
TRPML1 blocker = human mucolipin-1 channel inhibition | 0.02% of 390,000 active | Q9GZU1 | AID 624415 | activity change, negative = inhibition, % (test concentration not listed) | TRPML1-inducible cells, Ca2+ dye fluorescence, FDSS; active compounds read low; inhibition of EC80 agonist-evoked calcium signal; in the data active = activity change below about -50%; inconclusive = between about -30% and that limit;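 note: stimulus is agonist 54-4 at its EC80 concentration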
Target sequence (Q9GZU1 whole entry, looked up): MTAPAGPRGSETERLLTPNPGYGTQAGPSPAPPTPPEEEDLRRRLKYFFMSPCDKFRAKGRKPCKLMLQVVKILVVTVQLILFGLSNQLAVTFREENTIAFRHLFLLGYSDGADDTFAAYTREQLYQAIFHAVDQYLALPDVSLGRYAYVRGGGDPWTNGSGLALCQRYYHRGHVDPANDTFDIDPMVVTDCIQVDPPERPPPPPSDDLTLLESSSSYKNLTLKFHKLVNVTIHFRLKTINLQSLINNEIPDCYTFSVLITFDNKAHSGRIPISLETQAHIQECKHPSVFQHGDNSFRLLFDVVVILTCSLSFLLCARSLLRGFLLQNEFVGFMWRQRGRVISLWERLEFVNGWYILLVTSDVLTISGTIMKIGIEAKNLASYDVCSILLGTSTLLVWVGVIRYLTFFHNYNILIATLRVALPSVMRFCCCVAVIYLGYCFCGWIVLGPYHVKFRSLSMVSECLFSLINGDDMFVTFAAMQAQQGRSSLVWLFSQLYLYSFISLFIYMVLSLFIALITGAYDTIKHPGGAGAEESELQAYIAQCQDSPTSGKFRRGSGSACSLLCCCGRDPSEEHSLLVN
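TRPML1-DL cells, Tet-induced overnight (~16 h, 37 °C) at 1,500 cells/well, were loaded with Ca8 no-wash dye plus quencher for 45-90 min at room temperature. Compounds were pinned during FDSS kinetic reading; agonist 54-4 at EC80 (4 uM final) then added.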
TRPML1 ag = agonists of human TRPML1 channel | 0.12% of 410,000 active | Q9GZU1 | activation, % (no concentration beside the values) | TRPML1-expressing cells, Ca2+ dye fluorescence, FDSS; in the data active = activation above about 50%; inconclusive = mostly about 30% to 49%
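Agonist activity was taken from a 110 s kinetic Ca2+ dye read on the FDSS after pinning compounds onto TRPML1-DL cells. The cells were seeded at 1,500/well with Tet inducer, incubated about 16 h, then dye-loaded at room temperature.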
GLP1R cytotox = cytotoxicity counter-screen for GLP-1 receptor inverse agonists; Potency, µM (series often up to 38.3 µM), actives largely listed as inhibitors; HEK293 cAMP-luciferase reporter cells, luminescence, 24 h; AID 624418; 0.13% of 410,000 active;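 note: loss of luciferase light is scored as toxicity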
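Here, cytotoxicity is scored as loss of luminescence. The MLSMR collection was tested on cells seeded in medium containing 10% Nu serum, with a 24 hr compound exposure preceded by 12 hours of culture.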
Hits are given with their value; . = inactive; ? = inconclusive; / = no result shown. Unless noted, calls come from the whole dose curve; as a rule, active = well fitted curve in the direction sought with a large enough effect; inconclusive = small, poorly fitted or top-dose-only effect, or another doubt; inactive = no such curve, though single readings can be large; an effect the other way counts as inactive or inconclusive.

SMILES | GLP-1R inv ag | GLP-1R agonist | TRPML1 blocker | TRPML1 ag | GLP1R cytotox
Cc1ccccc1Nc1c(-c2c[nH]c3ccccc23)nc2cccc(C)n12 | . | / | . | . | .
O=[N+]([O-])c1ccccc1S(=O)(=O)NCc1ccccn1 | / | / | / | . | /
Cc1ccccc1OCC(=O)Nc1ccccc1OCc1cc(=O)n2ccccc2n1 | . | / | . | . | .
COC(=O)c1ccc2c(=O)n(CCCCCC(=O)N3CCN(c4cccc(C)c4C)CC3)c(=O)[nH]c2c1 | ? | / | . | . | .
Cc1cc(S(=O)(=O)N2CCN(CC(=O)N(C)Cc3ccccc3)CC2)ccc1Br | 8.91µM | . | . | . | .
Cc1sc2ncn(CC(=O)N3CCN(c4ccccc4)CC3)c(=O)c2c1S(=O)(=O)N1CCC(C)CC1 | . | / | . | . | .
CC(=O)N1CCC(N(Cc2ccc(C)o2)C(=O)Nc2cccc(C(F)(F)F)c2)CC1 | . | / | . | . | .
O=S(=O)(c1cccs1)N1CCN(CC(O)COc2cccc(Br)c2)CC1 (configuration not stated) | 8.91µM | . | . | . | .
COc1ccc2cc(-c3cn4c(n3)sc3cc(F)ccc34)c(=O)oc2c1 | . | / | . | . | .
CCCc1nn2c(=O)cc(COC(=O)c3ccc(NC(=O)c4cccs4)cc3)nc2s1 | ? | / | . | . | .
COc1ccc(S(=O)(=O)N(C(=O)c2ccncc2)c2ccc3oc4c(c3c2)CCCC4)cc1 | 10µM | . | . | . | ?
COc1cccc(NC(=O)N(Cc2c[nH]c3ccccc23)C2CCCCC2)c1 | ? | . | . | . | .
CC(C)CC(O)(CC(C)C)C(=O)NNc1ccccc1 | 5.62µM | . | . | . | .
Cc1ccc(-n2ncc3c(NC4CCCCCC4)ncnc32)cc1 | 4.47µM | / | . | . | .
Cn1c(Oc2ccc(Cl)cc2)c(C=O)c2ccccc21 | ? | . | . | . | .
Cc1ccc(C(CNS(=O)(=O)c2ccc(C)cc2)N2CCN(C)CC2)cc1 (configuration not stated) | ? | . | . | . | .
CCCN1CNc2c(c(=O)[nH]c(=S)n2CCc2cc(OC)cc(OC)c2)C1 | / | / | / | . | /
O=C(CSc1nc(N2CCCCC2)nc(N2CCCCC2)n1)N1CCN(c2ccccc2)CC1 | 2.82µM | . | . | . | .
O=C(N/N=C\c1cccc(Cl)c1)c1ccc(Cn2cc(Br)c([N+](=O)[O-])n2)o1 | ? | . | . | . | .
CCOC(=S)SCC(=O)Nc1nc(-c2ccc(Br)cc2)cs1 | . | . | . | . | 5µM
CC1=NN(C(=O)c2ccccc2)C(O)(c2ccc(Br)cc2)C1 (configuration not stated) | 4µM | . | . | . | .
CCC(=O)Nc1ccc(CC)cc1-c1nc2ccccc2n(CC(=O)Nc2ccccc2C)c1=O | . | / | . | . | .
Cc1[nH]n(-c2ccccc2)c(=O)c1/C=N/NC(=O)c1cccc(F)c1 | 7.9µM | . | . | . | .
Nc1nnnn1-c1ccccc1 | / | . | / | / | /
Cc1cc(Sc2nnc(/N=C/N(C)C)s2)c2ccccc2n1 | 3.16µM | . | . | . | .
SMILES | GLP-1R inv ag | GLP-1R agonist | TRPML1 blocker | TRPML1 ag | GLP1R cytotox
OC(COc1ccc2ccccc2c1Br)Cn1cnc(-c2ccccc2)c1 (configuration not stated) | 10µM | . | . | . | .
COc1ccccc1N1CCN(S(=O)(=O)c2cc(-c3cc(C)no3)ccc2C(C)C)CC1 | 1µM | . | . | . | .
CN1C(=S)SC(C)(C)C1N(O)C(=O)Nc1ccc(Cl)cc1 (configuration not stated) | ? | . | . | . | .
CCOc1ccc(NC(=O)Cn2c(=O)c(CNc3ccc(OC)cc3)cc3ccc(OC)cc32)cc1 | . | . | . | . | .
O=C(c1ccc(S(=O)(=O)Cc2cc(F)ccc2F)c([N+](=O)[O-])c1)N1CCCCC1 | ? | . | . | . | ?
O=C(/C=C/c1ccc(S(=O)(=O)N2CCOCC2)cc1)NCc1ccc(Cl)cc1 | 3.5µM | . | . | . | .
CCOC(=O)C1(Cc2ccccc2)CCN(Cc2nccn2CC)CC1 | ? | . | . | . | ?
Cc1ccc(NC(=O)CC2Nc3ccccc3NC2=O)cc1Cl (configuration not stated) | 10µM | . | . | . | .
Cc1ccc(S(=O)(=O)N2CCN(c3nc(-c4cncnc4)nc4ccccc34)CC2)cc1 | / | / | / | . | /
CC(C)=CCC[C@H](C)C[C@@H]1Cc2[nH][nH]c(=O)c2[C@@H](c2ccc(F)cc2)O1 | 5.62µM | . | / | . | .
COC(=O)c1ccc(C)cc1C1CN=NC12Cc1cc(C)ccc1C2=O (configuration not stated) | ? | . | . | 95 | .
COc1ccc(/C=N/NC(=O)c2ccc3ccccc3c2)cc1OS(=O)(=O)c1ccc(NC(C)=O)cc1 | . | . | . | . | 2.24µM
Cc1cc2oc(=O)cc(CN3CCCCC3)c2cc1C(C)C | ? | . | . | . | .
COc1ccc(NC(=O)/C(Cl)=C(/Cl)S(=O)Cc2ccccc2Cl)cn1 (configuration not stated) | ? | . | . | . | 4µM
CCCC(CCC)C(N)=O | / | . | / | / | /
CCSc1ncc(/C=N/Nc2ccccc2)n1C | 3.5µM | . | . | . | ?
Cc1ccc(C(C)C)c(OCCNC(=O)c2cncc(Br)c2)c1 | 10µM | . | . | . | .
CCOc1ccc(S(=O)(=O)Nc2ccc(Cl)cn2)c(C)c1C | 11.2µM | . | . | . | .
COc1ccc2c(c1)OC[C@H]1[C@H]2N2C(=O)CN(CCc3c[nH]c4ccccc34)C(=O)[C@@]2(C)[C@H]1c1ccccc1 | 5.01µM | . | . | . | .
COc1ccc(OCC(O)CN(C2CCCCC2)C2CCCCC2)cc1 (configuration not stated) | ? | . | . | . | .
NC(=O)CC(NC(=O)c1ccc(Br)cc1)c1ccc(N2CCCCCC2)c([N+](=O)[O-])c1 (configuration not stated) | 11µM | . | . | . | .
COc1ccc(N2CCN(C(=O)CN3C(=O)COc4ccc(S(=O)(=O)N5CCC(C)CC5)cc43)CC2)cc1 | . | . | . | . | .
Nc1nc(-c2ccc(Cl)cc2)c(S(=O)(=O)c2ccccc2)s1 | 8.9µM | . | . | . | .
Cc1ccc2nc(-c3ccc(NC(=O)COc4ccc(Cl)c(C)c4)cc3)sc2c1 | . | / | . | . | .
CCc1cc(C(=O)Nc2cc(S(=O)(=O)N(CC)CC)ccc2N2CCOCC2)sc1C | 7.94µM | . | . | . | .
CCCCCC(O)(c1ccccc1)C(CN1CCOCC1)c1ccccc1 (configuration not stated) | 10µM | . | / | / | .
O=[N+]([O-])c1ccc(CN2CCOCCOCCN(Cc3ccc([N+](=O)[O-])cc3)CCOCC2)cc1 | 10µM | . | . | . | .
